Our source for the growth values is PubChem BioAssay (NCI).

Among the test systems are DU-145 prostate; K-562 leukemia; MALME-3M melanoma; MDA-MB-231 breast; RXF 393 renal; SF-268 CNS; SF-295 CNS; SF-539 CNS; UACC-257 melanoma; M14 melanoma.
Common to all, as to assay: NCI-60 one-dose screen, 48 h (100 = growth as untreated, 0 = no growth, -100 = all killed)
Conditions in all cases: 10 µM unless noted

The panel holds about 83,000 compounds, 20% with a hit somewhere; the sample as a whole holds those more often.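 Activity criterion: percent growth below 10, measured after cells in 96-well plates were exposed to a single compound concentration for 48 hours.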 Unmarked numbers belong to inactive results. Activity calls are given as the source filed them.

With `O=C(c1cc2ccccc2o1)c1nn(-c2ccccc2)/c(=N/N=Cc2cn(-c3ccccc3)nc2-c2cc3ccccc3oc2=O)s1`, the growth was 103% with DU-145 prostate; 78.2% in the assay with K-562 leukemia; 98.9% with MALME-3M melanoma; 86.2% in the assay on MDA-MB-231 breast; 107% in the assay with RXF 393 renal; 96.8% in the assay on SF-268 CNS. Also, the growth in the assay with SF-295 CNS is 104%; in the assay with SF-539 CNS, 98.4%; in the assay on UACC-257 melanoma it was 103%; in the assay with M14 melanoma, 97.8%.
With `COc1ccccc1Nc1nc2c(s1)C1=CC[C@H]3[C@@H]4CC[C@H]([C@H](C)CCCC(C)C)[C@@]4(C)CC[C@@H]3[C@@]1(C)CC2`, the growth in the assay with DU-145 prostate is 103%; in the assay with K-562 leukemia, 102%; in the assay on MALME-3M melanoma, 101%; with MDA-MB-231 breast, 103%; in the assay with RXF 393 renal, 117%; in the assay on SF-268 CNS, 102%. The growth in the assay on SF-295 CNS is 108%; in the assay with SF-539 CNS, 104%; in the assay with UACC-257 melanoma it was 110%; with M14 melanoma it was 101%.
Turning to `N#C/C(=C\c1ccc(-c2ccc(Cl)cc2)o1)C(=O)Nc1ncc(Cc2ccc(Cl)cc2)s1`, the growth with DU-145 prostate is 19.6%; with K-562 leukemia, 62.2%; with MALME-3M melanoma, 5.36% (active); with MDA-MB-231 breast, 36.7%; with RXF 393 renal, 109%; in the assay on SF-268 CNS, 71.6%. Also, the growth was 9.09% (active) with SF-295 CNS, 27.1% in the assay on SF-539 CNS, -28.3% (active) in the assay with UACC-257 melanoma and 39.1% in the assay on M14 melanoma.
On to `Oc1c(Cl)cc(Cl)c2ccc(Cn3cc(-c4ccc(C(F)(F)F)cc4)nn3)nc12`, for which the growth in the assay with DU-145 prostate is 48.9%; in the assay with K-562 leukemia it was 4.56% (active); with MALME-3M melanoma, 45.5%; with MDA-MB-231 breast, 86.7%; in the assay on RXF 393 renal, 5.98% (active); with SF-268 CNS it was 83.9%. The growth was 104% with SF-295 CNS, 69.4% in the assay on SF-539 CNS, 58.1% in the assay with UACC-257 melanoma and 55.5% in the assay with M14 melanoma.
Turning to `O=C(CCC(=O)N/N=C/c1ccccc1O)N/N=C/c1ccccc1O`, the growth was 48.4% in the assay on DU-145 prostate; 40.4% in the assay on K-562 leukemia; 62.5% with MALME-3M melanoma; 49% with MDA-MB-231 breast; 58.9% with RXF 393 renal; 33.2% with SF-268 CNS. The growth in the assay on SF-295 CNS was 89.6%; in the assay on SF-539 CNS, 30%; in the assay with UACC-257 melanoma, 76%; in the assay with M14 melanoma, 36.4%.
On to `Cc1nc2c(=O)[nH]c(SCC(=O)Nc3cccc(F)c3)nc2[nH]c1=O`, for which the growth is 109% in the assay on DU-145 prostate; 101% with K-562 leukemia; 105% with MALME-3M melanoma; 101% with MDA-MB-231 breast; 106% with RXF 393 renal; 102% in the assay on SF-268 CNS. Moreover, the growth was 103% in the assay with SF-295 CNS, 101% in the assay with SF-539 CNS, 98.9% in the assay with UACC-257 melanoma and 96.1% with M14 melanoma.
Take `CCCCCCCCn1ccc2cc(NC(=O)CN3CCN(c4nc(C)cc(Cl)n4)CC3)ccc21`: the growth in the assay on DU-145 prostate is 101%; in the assay with K-562 leukemia it was 85.2%; in the assay on MALME-3M melanoma, 91.5%; with MDA-MB-231 breast, 107%; in the assay on RXF 393 renal, 103%; in the assay with SF-268 CNS it was 96.3%. Moreover, the growth in the assay on SF-295 CNS is 102%; with SF-539 CNS, 107%; in the assay on UACC-257 melanoma it was 114%; in the assay on M14 melanoma, 96.1%.
As for `CCn1cc(C(=O)N/N=C/c2cccs2)c(=O)c2cc(F)c(N3CCNC(C)C3)c(F)c21` (stereo not given), the growth in the assay with DU-145 prostate was 48.3%; in the assay on K-562 leukemia it was -39% (active); in the assay on MALME-3M melanoma, -36.7% (active); in the assay on MDA-MB-231 breast, 41%; in the assay on RXF 393 renal, 16.2%; with SF-268 CNS it was 79.1%. The growth with SF-295 CNS was 85.3%; in the assay with SF-539 CNS, 84.2%; in the assay with UACC-257 melanoma, 108%; in the assay on M14 melanoma, 49.4%.
Regarding `Oc1ccc(CN2CCC(N3CCCCC3)CC2)c2cccnc12`, the growth is 37.9% in the assay with DU-145 prostate; 15.8% in the assay on K-562 leukemia; 9.88% (active) in the assay on MALME-3M melanoma; 15.2% with MDA-MB-231 breast; 29.6% in the assay with RXF 393 renal; 38.9% with SF-268 CNS. Further, the growth was 38.4% in the assay with SF-295 CNS, 22% in the assay with SF-539 CNS, 21% with UACC-257 melanoma and 30.3% in the assay on M14 melanoma.
For `Fc1cc2c(cc1Cl)N(c1ncnc3ccc(-c4cnc5[nH]ncc5c4)cc13)CC2`, the growth in the assay on DU-145 prostate was 56.2%; with K-562 leukemia, 77.5%; in the assay on MALME-3M melanoma it was 77.3%; in the assay with MDA-MB-231 breast it was 52.7%; in the assay on RXF 393 renal it was 38.5%; in the assay on SF-268 CNS, 57.3%. Further, the growth in the assay on SF-295 CNS was 72.9%; in the assay on SF-539 CNS, 68.2%; in the assay with UACC-257 melanoma it was 86.3%; in the assay on M14 melanoma it was 85.5%.
In the case of `CCCCCCNC(=O)Oc1ccc(/C(=C(/C)Cc2ccc(OC)cc2)c2ccc(OCCCN(C)C)cc2)cc1`, the growth in the assay with DU-145 prostate is 48.9%; in the assay on K-562 leukemia, -51.8% (active); with MALME-3M melanoma, -51.2% (active); with MDA-MB-231 breast, 32.6%; in the assay with RXF 393 renal, 31.2%; with SF-268 CNS it was 60.8%. The growth in the assay on SF-295 CNS is 10.5%; in the assay with SF-539 CNS, 40.7%; with UACC-257 melanoma, -6.6% (active); with M14 melanoma, -63.9% (active).
Turning to `N#CC1C=CN(CC(N)=O)c2ccc3cccnc3c21` (stereo not given), the growth is 108% in the assay on DU-145 prostate; 94.7% with K-562 leukemia; 97.5% in the assay on MALME-3M melanoma; 95.5% in the assay with MDA-MB-231 breast; 114% in the assay on RXF 393 renal; 105% in the assay on SF-268 CNS. The growth with SF-295 CNS is 103%; with SF-539 CNS, 99.1%; in the assay with UACC-257 melanoma, 89%; in the assay on M14 melanoma, 97.7%.
For the compound `Brc1ccc(-n2cc(-c3nn[nH]n3)c(-c3cccs3)n2)cc1`, the growth in the assay with DU-145 prostate was 107%; with K-562 leukemia it was 100%; with MALME-3M melanoma, 93.7%; in the assay on MDA-MB-231 breast it was 88.1%; with RXF 393 renal, 105%; in the assay on SF-268 CNS it was 100%. Moreover, the growth in the assay on SF-295 CNS is 95.3%; in the assay on SF-539 CNS, 96%; in the assay with UACC-257 melanoma, 96.1%; in the assay on M14 melanoma, 95.9%.
`COC(=O)CCC(=O)C(=O)OC`: the growth in the assay with DU-145 prostate was 10.6% [10 mM]; in the assay on K-562 leukemia it was 7.9% [10 mM] (active); in the assay with MALME-3M melanoma, 42.4% [10 mM]; in the assay on MDA-MB-231 breast it was 35.5% [10 mM]; with RXF 393 renal, -8.87% [10 mM] (active); with SF-268 CNS it was -10.3% [10 mM] (active). Further, the growth with SF-295 CNS was 30.2% [10 mM]; in the assay with SF-539 CNS, 4.1% [10 mM] (active); in the assay on UACC-257 melanoma, -15.1% [10 mM] (active); in the assay on M14 melanoma, 7.27% [10 mM] (active).
As to `C=C1C(=O)O[C@H]2[C@H]1CC/C(COC(=O)NCc1cc[nH]c1)=C\CC[C@@]1(C)O[C@@H]21`, the growth in the assay with DU-145 prostate is 12.4%; in the assay with K-562 leukemia it was 16.6%; in the assay on MALME-3M melanoma, 84.2%; in the assay on MDA-MB-231 breast, 35.4%; in the assay with RXF 393 renal, 31.1%; in the assay on SF-268 CNS it was 64.9%. Moreover, the growth in the assay on SF-295 CNS is 83.5%; in the assay on SF-539 CNS, 50.8%; in the assay on UACC-257 melanoma, 59.1%; with M14 melanoma it was 32.7%.
